From PubChem BioAssay

assay: small-molecule microarray binders of probe aEGFR, primary screen, biochemical, biotinylated probe, 635/667 nm fluorescence (AID 1097); conditions: higher = more signal;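 note: probe is a biotinylated anti-EGFR antibody binding compounds printed on slides; score combines fluorescence near 667 nm and signal to noise of each spot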

Compound	composite z-score
COc1cc2c(cc1O)C(c1ccc(CN3CCCC3)cc1)N(Cc1cc3c(cc1Br)OCO3)CC2 (configuration not stated)	-0.176
CCCC[C@@H]1C[C@H]1[C@@H](NC(=O)c1cccs1)c1ccccc1C(F)(F)F	0.0695
CCOC(=O)C1=C[C@@H](c2ccccc2)N(S(=O)(=O)c2ccc(C)cc2)[C@H]1c1ccc(OC)cc1	0.756
C=CCC(OC(C)=O)[C@@H]1[C@@H](N(Cc2ccc(-c3cccc(C(F)(F)F)c3)o2)C(=O)Cc2ccc(OC)cc2)c2cc(OCCCO)ccc2N1C(=O)c1ccc(-c2ccccc2)cc1 (some centres not stated)	-0.146
C=CC[C@@H](OC(=O)Nc1ccc(SC)cc1)c1ccc(O)c(F)c1	-0.105
CCCCC=C[C@@H](NC(=O)OCc1ccccc1Cl)c1ccccc1	0.98
C=CCC(OC(C)=O)[C@@H]1[C@@H](N(Cc2cccc3ccccc23)C(=O)Cc2ccc(OC)cc2)c2cc(OCCCO)ccc2N1C(=O)c1ccc(-c2ccccc2)cc1 (some centres not stated)	-0.19
CCCC=C(CCC)[C@@H](NP(=O)(c1ccccc1)c1ccccc1)c1ccc(-c2ccccc2)cc1	0.0825
COCCCNC(=O)[C@@]1(CCC(=O)OC(C)(C)C)N=C(c2ccc(OCCCO)cc2)O[C@H]1c1ccccc1N=[N+]=[N-]	0.458
O=C(Cc1ccccc1)[C@H]1C2C=CCCC(c3ccccc3)=C2CN1Cc1ccccc1 (some centres not stated)	-0.0828
COC(=O)[C@@]1(Cc2ccc(F)cc2)[C@H]2c3cc(C(=O)N4CCCC4)n(Cc4ccc(C)c(F)c4F)c3C[C@H]2CN1C(=O)c1ccccc1	-0.111
COc1ccc(C#Cc2ccc3c(c2)[C@]2(C(=O)N3)[C@H](C(=O)O)[C@H]3C(=O)O[C@H](c4ccccc4)[C@H](c4ccccc4)N3[C@@H]2c2ccc(O)cc2)cc1	-0.0758
